Results filed as inconclusive are left out. Activity calls are given as the source filed them. Unless noted, the call rests on the fitted dose curve; in most records, active means well fitted curve in the direction sought with a large enough effect; inconclusive means small, poorly fitted or top-dose-only effect, or another doubt; inactive means no such curve, though single readings can be large; an effect the other way counts as inactive or inconclusive.
What was measured:
[1] = qHTS assay for small molecule antagonists of peroxisome proliferator-activated receptor delta signaling (AID 588535); conditions: HEK293T PPARd-UAS-bla, beta-lactamase FRET ratio, 18 h; 460 nm channel;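 further: cells co-treated with a PPAR-delta agonist as stimulator during compound exposure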
Outline: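 HEK293T PPAR-delta-UAS-bla cells, 4000/well, 2% charcoal/dextran FBS; 5 h 37 C; cpd titration; 18 h 37 C; CCF4 2 h RT; FI 460/530 nm; Hill fit → IC50, efficacy.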

[2] = molecular target: Peroxisome proliferator-activated receptor gamma (Homo sapiens) (UniProt P37231); assay: qHTS assay for small molecule agonists of peroxisome proliferator-activated receptor gamma signaling (AID 588536; active means well fitted curve in the direction sought with a large enough effect in the signal ratio, with a control signal flat, not every such curve was filed as active; the % refers to the signal ratio;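 further: 0% = DMSO basal wells and 100% = rosiglitazone at 2 µM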)
Outline: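 HEK293 UAS-bla reporter line, 1% charcoal/dextran FBS; titration, 16 h, 37 C; CCF4 loading 2 h RT; fluorescence 460/530 nm. Normalized to rosiglitazone 2 uM = 100%, DMSO = 0%.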

[3] = molecular target: Vitamin D3 receptor (Homo sapiens) (UniProt P11473); assay: qHTS assay for small molecule agonists of vitamin D receptor signaling (AID 588543; calls by dose curve;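 further: 0% = DMSO basal and 100% = reference agonist control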)
Outline: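 VDR-UAS-bla HEK293T cells, 2000/well, 2% charcoal-stripped FBS; compound titration 16 h at 37 C; CCF4 beta-lactamase ratio read. Normalized to 50 nM 1-alpha,25-dihydroxyvitamin D3 (100%) and DMSO; Hill fit gives EC50, efficacy.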

[4] = qHTS assay for small molecule antagonists of retinoid X receptor alpha signaling (AID 588546; active means well fitted inhibition curve with a large enough effect in the signal ratio, with a control signal flat, not every such curve was filed as active; the % refers to the signal ratio;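 further: cells stimulated with 9-cis-retinoic acid as agonist; on the % scale 0 is the no-effect control and ±100 the full control effect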); conditions: HEK293T RXRa-UAS-bla, beta-lactamase ratio, antagonist mode; measured here: W530 green channel, cytotoxicity proxy
Outline: (§1)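 Beta-lactamase reporter inhibition, read as CCF4 fluorescence ratio (ex 405, em 460/530 nm) after 2 h at RT. HEK293T UAS-bla cells, 2500/well, were stimulated with 9-cis-RA at 500 or 100 nM final alongside test compound for 18 h at 37 C.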

[5] = molecular target: Retinoic acid receptor RXR-alpha (Homo sapiens) (UniProt P19793); assay: as above; conditions: HEK293T RXRa-UAS-bla, beta-lactamase ratio, antagonist mode
Outline: as §1

[6] = molecular target: Thyroid hormone receptor beta (Homo sapiens) (UniProt P10828); assay: qHTS assay for small molecule antagonists of thyroid hormone receptor beta signaling (AID 588547; active means well fitted inhibition curve with a large enough effect in the signal ratio, with a control signal flat, not every such curve was filed as active; the % refers to the signal ratio;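 further: cells stimulated with 0.4 nM T3 agonist during compound exposure; series mostly up to about 77 µM; on the % scale 0 is the no-effect control and ±100 the full control effect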); conditions: TR-UAS-bla HEK293, beta-lactamase ratio, antagonist mode, 18 h
Outline: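 Inhibition of T3-driven (0.4nM final) beta-lactamase reporter activity was measured over 0.59 nM to 92 uM compound after 18 h at 37 C. The cells were GripTite HEK293 TR-UAS-bla in charcoal/dextran-stripped serum, with CCF4 ratio read-out and IC50 from Hill fits.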

[7] = qHTS assay for environmental chemicals that activate the Aryl hydrocarbon Receptor (AhR) signaling pathway (AID 651777); conditions: 1A2-DRE human hepatoma cells, luciferase, 24 h; activation: stronger effect = higher value; further: % of control where 0% means no effect; nearly all actives have a fitted effect of over 15% in size
Outline: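 Luminescence read-out: One-Glo added for 30 min at RT after 24 hr compound treatment (37 C, 5% CO2) of human hepatoma cells expressing a DRE/CYP1A2 promoter–luciferase reporter; increased signal indicates AhR activation.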

[8] = molecular target: Peroxisome proliferator-activated receptor alpha (Homo sapiens) (UniProt Q07869); assay: qHTS assay for small molecule agonists of the peroxisome proliferator-activated receptor alpha (PPARalpha) signaling pathway (AID 651778); conditions: PathHunter PPARalpha complementation, chemiluminescence, 6 h; max response: stronger effect = higher value; further: % of control where 0% means no effect
Outline: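 Chemiluminescence from complemented enzyme reported PPARalpha activation in cells after 6 hr of compound treatment at 37 C. The detection reagent was incubated for 60 min at room temperature, and compounds were scored as agonists.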

[9] = qHTS assay for small molecule agonists of the antioxidant response element (ARE) signaling pathway measured by Nrf2-dependant transcriptional activity (AID 720636; active means well fitted curve in the direction sought with a large enough effect in the repeat runs; an effect the other way counts as inactive or inconclusive;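 further: HepG2 cells with an ARE-driven luciferase reporter; % of control where 0% means no effect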)
Outline: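 HepG2 ARE-luc reporter line, 1% dialyzed FBS; 6 hr attachment at 37 C, compound pinned in, 16 hr at 37 C/5% CO2; ONE-Glo, 30 min RT, luminescence read.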

[10] = qHTS assay for small molecule agonists of the antioxidant response element (ARE) signaling pathway measured by Nrf2-dependant transcriptional activity - cell viability counter screen (AID 720653; active means well fitted curve in the direction sought with a large enough effect in the repeat runs; an effect the other way counts as inactive or inconclusive; further: on the % scale 0 is the no-effect control and ±100 the full control effect); conditions: ARE-bla HepG2 viability, CellTiter-Glo ATP luminescence, 16 h; max response: stronger effect = lower value
Outline: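 Cytotoxicity counter screen: intracellular ATP quantified by CellTiter-Glo luminescence in the same ARE-bla HepG2 plates, after 16 h compound exposure and a 2 h beta-lactamase substrate step.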

[11] = qHTS assay for cell viability of HEK293 cells (AID 743288); conditions: ATP luminescence (CellTiter-Glo), 18 h; max response: stronger effect = lower value; further: on the % scale 0 is the no-effect control and ±100 the full control effect; nearly all actives have a fitted effect of over 50% in size
Outline: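 Parental HEK293 cells, 2,000 per well, preincubated at least 5 h at 37 C, then exposed to compounds in DMSO for 18 h at 37 C. Viability by CellTiter-Glo ATP luminescence after 30 min at room temperature.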

[12] = qHTS assay for cell viability of the p53RE-bla HCT-116 cell line (AID 743292); further: on the % scale 0 is the no-effect control and ±100 the full control effect; nearly all actives have a fitted effect of over 55% in size
Outline: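 Luminescent ATP quantitation (CellTiter-Glo) served as the viability read-out; reagent was added after 16 h compound exposure at 37 C and read after 30 min at room temperature. Cells: p53RE-bla HCT-116, 4,000 per well.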

[13] = molecular target: Nuclear receptor subfamily 1 group I member 2 (Rattus norvegicus) (UniProt Q9R1A7); assay: qHTS assay for small molecule activators of the rat pregnane X receptor (rPXR) signaling pathway (AID 651751; call rule not given here; further: 0% is about no effect); conditions: rPXR reporter cells, luciferase (One-Glo), 24 h
[14] = molecular target: Estrogen receptor (Homo sapiens) (UniProt P03372); assay: qHTS assay for small molecule agonists of estrogen receptor alpha signaling (AID 588514; calls by dose curve;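 further: 0% = vehicle only and 100% = reference agonist; nearly all actives have a fitted effect of over 70% in size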)
Outline: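 Cells were plated at 5000/well, incubated 4 hrs at 37 C, dosed with compound titration series, incubated 18 hrs at 37 C, loaded with CCF4 dye for 2 hrs at RT, then fluorescence was read.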

[15] = molecular target: Thyroid hormone receptor beta (Homo sapiens) (UniProt P10828); assay: qHTS assay for small molecule agonists of thyroid hormone receptor beta signaling (AID 588545; calls by dose curve;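 further: 0% = DMSO only and 100% = 10 nM T3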)
Outline: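 Efficacy and EC50 values derive from Hill fits of qHTS titration data, normalized to 10 nM T3 and DMSO-only wells. HEK 293 reporter cells were stimulated for 18 hrs at 37 C, with beta-lactamase activity measured by CCF4 fluorescence.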

[16] = qHTS assay for small molecule activators of the p53 signaling pathway (AID 651743; active means well fitted activation curve with a large enough effect in the signal ratio, not every such curve was filed as active; the % refers to the signal ratio; further: series mostly up to about 92 µM; % of control where 0% means no effect); conditions: HCT-116 p53RE-bla, beta-lactamase FRET ratio, 16 h; activation: stronger effect = higher value
Outline: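 Read-out is fluorescence intensity from the LiveBLAzer B/G FRET substrate, added for 2 hours at room temperature after HCT-116 p53RE-bla cells had been incubated with compounds for 16 hours at 37 C.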

[17] = qHTS assay for small molecule agonists of retinoid X receptor alpha signaling (AID 588544; calls by dose curve;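 on activation: 0% = DMSO basal wells and 100% = reference agonist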); conditions: HEK293T RXRa-UAS-bla, beta-lactamase reporter, 18 h; 530 nm emission
[18] = molecular target: Retinoic acid receptor RXR-alpha (Homo sapiens) (UniProt P19793); assay: as above
[19] = qHTS assay for small molecule activators of the human pregnane X receptor (PXR) signaling pathway (AID 720659; call rule not given here; further: 0% is about no effect)
[20] = molecular target: Peroxisome proliferator-activated receptor gamma (Homo sapiens) (UniProt P37231); assay: qHTS assay for small molecule antagonists of peroxisome proliferator-activated receptor gamma signaling (AID 588537; active means well fitted inhibition curve with a large enough effect in the signal ratio, with a control signal flat, not every such curve was filed as active; the % refers to the signal ratio;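 further: reporter cells co-stimulated with 50 nM rosiglitazone agonist during compound treatment; % of control where 0% means no effect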)
Outline: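 Antagonist mode, beta-lactamase reporter in HEK293; charcoal/dextran FBS 1%; 3000 cells/well, 37 C 6-6.5 h; cpd titration + rosiglitazone 50 nM final, 16 h 37 C; CCF4, 2 h RT; 460/530 nm; Hill fit → IC50, efficacy.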

Thyroid hormone receptor beta (Homo sapiens), sequence (P10828 whole entry, looked up): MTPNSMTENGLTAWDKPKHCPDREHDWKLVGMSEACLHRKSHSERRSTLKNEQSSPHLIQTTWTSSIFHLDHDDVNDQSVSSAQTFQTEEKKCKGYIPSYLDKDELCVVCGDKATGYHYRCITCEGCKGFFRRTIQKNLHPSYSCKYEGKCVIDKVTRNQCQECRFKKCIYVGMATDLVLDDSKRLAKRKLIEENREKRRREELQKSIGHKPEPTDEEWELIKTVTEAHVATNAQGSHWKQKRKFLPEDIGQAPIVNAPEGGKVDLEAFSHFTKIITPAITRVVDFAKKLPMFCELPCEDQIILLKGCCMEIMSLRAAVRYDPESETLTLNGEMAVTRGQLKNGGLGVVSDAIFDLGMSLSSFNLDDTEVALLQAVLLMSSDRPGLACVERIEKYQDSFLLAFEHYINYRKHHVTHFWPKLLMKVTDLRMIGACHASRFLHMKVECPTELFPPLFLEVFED
Estrogen receptor (Homo sapiens), sequence (P03372 whole entry, looked up): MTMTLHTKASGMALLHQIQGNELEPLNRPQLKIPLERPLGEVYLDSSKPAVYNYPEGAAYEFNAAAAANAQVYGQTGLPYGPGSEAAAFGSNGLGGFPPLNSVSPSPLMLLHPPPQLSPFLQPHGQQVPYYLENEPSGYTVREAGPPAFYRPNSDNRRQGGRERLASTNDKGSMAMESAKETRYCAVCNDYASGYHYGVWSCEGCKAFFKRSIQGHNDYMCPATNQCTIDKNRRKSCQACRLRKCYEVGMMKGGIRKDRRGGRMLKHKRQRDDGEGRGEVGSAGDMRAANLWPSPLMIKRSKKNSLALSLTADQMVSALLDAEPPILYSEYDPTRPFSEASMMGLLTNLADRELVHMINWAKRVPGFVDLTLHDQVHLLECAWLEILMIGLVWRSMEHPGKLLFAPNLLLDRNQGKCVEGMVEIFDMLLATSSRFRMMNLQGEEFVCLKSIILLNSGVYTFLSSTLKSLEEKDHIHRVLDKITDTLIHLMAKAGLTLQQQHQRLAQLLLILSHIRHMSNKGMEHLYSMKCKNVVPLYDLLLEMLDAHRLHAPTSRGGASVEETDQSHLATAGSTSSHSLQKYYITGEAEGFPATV
Vitamin D3 receptor (Homo sapiens), sequence (P11473 whole entry, looked up): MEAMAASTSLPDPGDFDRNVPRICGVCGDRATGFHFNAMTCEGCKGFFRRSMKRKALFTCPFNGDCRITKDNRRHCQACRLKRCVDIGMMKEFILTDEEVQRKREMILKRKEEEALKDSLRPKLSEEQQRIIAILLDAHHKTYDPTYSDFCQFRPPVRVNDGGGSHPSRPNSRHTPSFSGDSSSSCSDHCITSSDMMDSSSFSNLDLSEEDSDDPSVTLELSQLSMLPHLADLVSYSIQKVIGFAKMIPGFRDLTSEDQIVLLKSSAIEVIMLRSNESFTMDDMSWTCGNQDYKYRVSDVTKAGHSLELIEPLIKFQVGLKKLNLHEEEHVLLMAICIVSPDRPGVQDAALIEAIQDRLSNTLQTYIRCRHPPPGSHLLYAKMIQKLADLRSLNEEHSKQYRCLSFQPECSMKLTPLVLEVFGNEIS
Nuclear receptor subfamily 1 group I member 2 (Rattus norvegicus), sequence (Q9R1A7 whole entry, looked up): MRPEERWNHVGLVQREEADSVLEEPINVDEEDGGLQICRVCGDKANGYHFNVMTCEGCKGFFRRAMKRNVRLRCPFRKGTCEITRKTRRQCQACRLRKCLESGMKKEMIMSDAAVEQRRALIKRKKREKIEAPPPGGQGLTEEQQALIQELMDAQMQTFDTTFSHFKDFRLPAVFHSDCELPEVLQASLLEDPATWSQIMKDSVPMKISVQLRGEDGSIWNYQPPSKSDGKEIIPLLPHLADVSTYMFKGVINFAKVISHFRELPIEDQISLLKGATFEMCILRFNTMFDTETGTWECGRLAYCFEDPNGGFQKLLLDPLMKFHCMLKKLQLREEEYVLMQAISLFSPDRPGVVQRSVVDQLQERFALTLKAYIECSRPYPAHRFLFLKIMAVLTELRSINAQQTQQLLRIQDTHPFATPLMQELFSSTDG
Peroxisome proliferator-activated receptor alpha (Homo sapiens), sequence (Q07869 whole entry, looked up): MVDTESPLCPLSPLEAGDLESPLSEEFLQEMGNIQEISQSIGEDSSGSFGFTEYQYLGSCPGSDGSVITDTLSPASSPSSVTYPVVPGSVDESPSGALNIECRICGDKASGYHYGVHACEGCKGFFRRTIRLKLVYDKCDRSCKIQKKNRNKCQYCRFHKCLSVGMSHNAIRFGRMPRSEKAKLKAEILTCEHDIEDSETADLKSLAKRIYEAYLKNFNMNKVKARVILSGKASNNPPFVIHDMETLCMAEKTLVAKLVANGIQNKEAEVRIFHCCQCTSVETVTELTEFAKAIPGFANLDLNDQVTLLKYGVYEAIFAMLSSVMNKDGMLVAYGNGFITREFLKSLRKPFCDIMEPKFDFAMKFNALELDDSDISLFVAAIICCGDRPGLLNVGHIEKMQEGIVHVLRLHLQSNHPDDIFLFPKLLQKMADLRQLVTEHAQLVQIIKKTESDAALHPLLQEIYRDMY
Peroxisome proliferator-activated receptor gamma (Homo sapiens), sequence (P37231 whole entry, looked up): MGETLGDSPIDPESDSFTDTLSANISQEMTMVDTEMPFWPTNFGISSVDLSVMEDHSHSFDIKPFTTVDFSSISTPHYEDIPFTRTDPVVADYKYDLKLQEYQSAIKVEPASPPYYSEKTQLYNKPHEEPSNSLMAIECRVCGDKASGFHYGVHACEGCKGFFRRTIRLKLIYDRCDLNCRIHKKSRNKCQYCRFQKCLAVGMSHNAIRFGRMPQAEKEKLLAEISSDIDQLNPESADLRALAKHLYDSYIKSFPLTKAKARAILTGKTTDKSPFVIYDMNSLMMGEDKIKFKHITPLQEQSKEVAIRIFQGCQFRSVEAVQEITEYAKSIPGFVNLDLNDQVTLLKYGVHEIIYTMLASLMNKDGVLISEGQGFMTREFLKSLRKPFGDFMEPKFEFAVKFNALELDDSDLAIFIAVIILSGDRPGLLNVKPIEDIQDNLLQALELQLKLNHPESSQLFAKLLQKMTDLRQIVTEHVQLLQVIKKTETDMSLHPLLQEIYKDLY
Retinoic acid receptor RXR-alpha (Homo sapiens), sequence (P19793 whole entry, looked up): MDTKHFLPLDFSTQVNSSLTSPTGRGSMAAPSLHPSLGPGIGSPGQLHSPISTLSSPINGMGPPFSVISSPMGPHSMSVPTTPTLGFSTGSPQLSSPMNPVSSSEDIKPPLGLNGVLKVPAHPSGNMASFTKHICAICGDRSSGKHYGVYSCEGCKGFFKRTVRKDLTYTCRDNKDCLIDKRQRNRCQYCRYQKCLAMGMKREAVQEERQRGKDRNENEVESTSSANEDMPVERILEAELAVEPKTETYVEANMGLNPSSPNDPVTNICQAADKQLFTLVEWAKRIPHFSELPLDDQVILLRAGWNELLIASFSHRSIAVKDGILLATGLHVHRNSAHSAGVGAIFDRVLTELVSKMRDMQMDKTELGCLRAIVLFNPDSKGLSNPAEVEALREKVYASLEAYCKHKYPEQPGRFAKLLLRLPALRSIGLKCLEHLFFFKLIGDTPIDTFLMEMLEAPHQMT

SMILES | max response [1] | outcome [2] | outcome [3] | max response [4] | max response [5] | activity change % (negative = inhibition) [6] | activation [7] | max response [8] | Potency [9] | max response [10] | max response [11] | Potency [12] | max response [13] | Potency [14] | Potency [15] | activation [16] | max response [17] | Potency [18] | outcome [19] | Potency [20]
COc1ccccc1NC(=O)CC(C)=O | 49.4% | inactive | inactive | 7.64% | -16% (inactive) | -1.32% (inactive) | 6.41% (inactive) | 0.153% (inactive) | inactive | 2.57% (inactive) | -19.2% (inactive) | inactive | 5.67% (inactive) |  |  |  |  |  |  | 
O=S(c1ccc(Cl)cc1)c1cc(Cl)c(Cl)cc1Cl (stereo not given) | 14.8% |  | inactive |  |  | -2.9% (inactive) | 0.902% (inactive) | -1.31% (inactive) | inactive | -25.7% (inactive) | -14.5% (inactive) | inactive |  | inactive | inactive | 3.87% (inactive) |  |  |  | 
CC1(C)CC(OC(=O)CCCCCCCCC(=O)OC2CC(C)(C)NC(C)(C)C2)CC(C)(C)N1 | 5.94% | inactive | inactive | 5.99% | -19.6% (inactive) |  | 0.228% (inactive) | -4.12% (inactive) | inactive | -3.17% (inactive) | -10.1% (inactive) | inactive | -0.828% (inactive) | inactive | inactive |  | -2.95% | inactive | inactive | 
C/C=C/C/C=C\CCCCCCCCOC(C)=O | 15.9% | inactive | inactive | -5.66% | -0.494% (inactive) | -5.4% (inactive) | 1.59% (inactive) | -1.2% (inactive) | inactive | 5.44% (inactive) | 0.639% (inactive) | inactive | 0.0563% (inactive) | inactive | inactive |  | -14.4% | inactive | inactive | inactive
c1ccc(B(c2ccccc2)c2ccccc2)cc1 | -3.44% | inactive | inactive | 3.4% |  |  | 1.54% (inactive) | -0.443% (inactive) | inactive | -1.71% (inactive) | -15.9% (inactive) | inactive | 1.02% (inactive) | inactive | inactive | -0.854% (inactive) | 7.43% | inactive |  | inactive
CCCCN(CCCC)CCCCCCN(CCCC)CCCC | 6.65% | inactive | inactive |  |  | 10% (inactive) | 1.73% (inactive) | -0.567% (inactive) | inactive | -9.43% (inactive) | -21.9% (inactive) | inactive | 4.27% (inactive) | inactive | inactive | -4.69% (inactive) | -14.8% | inactive | inactive | inactive
CCCCCCCCCCCCCCCCCC#N | 1.68% | inactive |  | -8.8% | -4.3% (inactive) | 11.1% (inactive) | 2.76% (inactive) |  | inactive | 11.9% (inactive) | -12.8% (inactive) | inactive | 2.15% (inactive) | inactive | inactive | -6.64% (inactive) | -14.7% | inactive | inactive | inactive
CCCCOCCOCCO |  | inactive | inactive | 1.46% | -25.6% (inactive) | 15.3% (inactive) | 0.311% (inactive) | -0.568% (inactive) | inactive | 3.56% (inactive) | -12.6% (inactive) | inactive | -2.42% (inactive) | inactive | inactive | 0.276% (inactive) | -10.9% | inactive | inactive | inactive
C=C(C)C(=O)OCCN(C)C | -44.3% |  | inactive | 0.555% | 6.15% (inactive) | 5.49% (inactive) | 0.477% (inactive) | -0.281% (inactive) | inactive | -4.72% (inactive) | -8.88% (inactive) | inactive | 5.37% (inactive) | inactive | inactive | -0.52% (inactive) |  |  | inactive | inactive
CCO[Si](CCC#N)(OCC)OCC |  | inactive |  | -13.6% | -7.94% (inactive) | 18.5% (inactive) |  | -0.819% (inactive) | inactive | -7.54% (inactive) | -14.2% (inactive) | inactive | -1.9% (inactive) | inactive | inactive |  | -7.96% | inactive | inactive | inactive
CCCCCCCC(=O)Oc1c(Br)cc(C#N)cc1Br |  | inactive | inactive | -5.85% | -20.9% (inactive) | -2.51% (inactive) |  |  | inactive | 0.905% (inactive) | -6.14% (inactive) | inactive | -8.28% (inactive) | inactive | inactive | 6.26% (inactive) | -14.9% | inactive | inactive | inactive
C1CCC2(CCCCO2)OC1 | 51.5% | inactive | inactive | -9.54% | -3.1% (inactive) | 7.84% (inactive) | 0.829% (inactive) |  | inactive | 2.39% (inactive) | 3.07% (inactive) | inactive | -2.06% (inactive) | inactive | inactive |  | -20.2% | inactive | inactive | 

— PubChem BioAssay (NCATS)
